Experimental findings from ChEMBL document CHEMBL1961873, “Compounds: GSK PKIS; Assays: Nanosyn kinase panel” (2012) are described below.

“And” between values parts separate entries of the source, which are not always exact repeats. Identical values can stand only once.

Assay [1] concerns the target Casein kinase I isoform gamma-2 (Homo sapiens) (UniProt P78368). The note with it: at 1 µM.
The target of assay [2] is Casein kinase I isoform gamma-3 (Homo sapiens) (UniProt Q9Y6M4). The conditions noted are these: at 0.1 µM.
Sequence of Casein kinase I isoform gamma-3 (Homo sapiens) (Q9Y6M4 whole entry, looked up, canonical isoform): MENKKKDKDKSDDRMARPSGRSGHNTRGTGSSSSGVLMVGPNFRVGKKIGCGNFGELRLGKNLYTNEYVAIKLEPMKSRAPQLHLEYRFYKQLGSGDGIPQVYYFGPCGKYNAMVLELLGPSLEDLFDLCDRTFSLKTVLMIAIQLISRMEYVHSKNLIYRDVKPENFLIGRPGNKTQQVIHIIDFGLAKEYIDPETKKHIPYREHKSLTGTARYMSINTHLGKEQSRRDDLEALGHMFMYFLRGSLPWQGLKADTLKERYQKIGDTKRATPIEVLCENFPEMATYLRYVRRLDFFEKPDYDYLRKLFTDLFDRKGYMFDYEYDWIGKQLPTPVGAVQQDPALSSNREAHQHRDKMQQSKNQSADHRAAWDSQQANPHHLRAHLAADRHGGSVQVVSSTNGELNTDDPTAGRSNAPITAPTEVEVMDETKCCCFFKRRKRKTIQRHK
For assay [3] the target is unchanged. The conditions noted are these: at 1 µM.
Assay [4] has as its target Cyclin-dependent kinase 1 (Homo sapiens) (UniProt P06493). The conditions noted are these: at 0.1 µM.
For assay [5] the target is unchanged. The note with it: at 1 µM.
Assay [6] has as its target Cyclin-dependent kinase 2 (Homo sapiens) (UniProt P24941). The note with it: at 0.1 µM.
For assay [7] the target is unchanged. The note with it: at 1 µM.
The target is the same in assay [8]. The note with it: at 0.1 µM. This is another data set of the same source.
Assay [9] shares this target. The conditions noted are these: at 1 µM. This is another data set of the same source.
For assay [10], the target named is T1, CDK3/Cyclin E (Homo sapiens) (UniProt P24864+Q00526). The conditions noted are these: at 0.1 µM.
T1 sequence (P24864 whole entry, looked up): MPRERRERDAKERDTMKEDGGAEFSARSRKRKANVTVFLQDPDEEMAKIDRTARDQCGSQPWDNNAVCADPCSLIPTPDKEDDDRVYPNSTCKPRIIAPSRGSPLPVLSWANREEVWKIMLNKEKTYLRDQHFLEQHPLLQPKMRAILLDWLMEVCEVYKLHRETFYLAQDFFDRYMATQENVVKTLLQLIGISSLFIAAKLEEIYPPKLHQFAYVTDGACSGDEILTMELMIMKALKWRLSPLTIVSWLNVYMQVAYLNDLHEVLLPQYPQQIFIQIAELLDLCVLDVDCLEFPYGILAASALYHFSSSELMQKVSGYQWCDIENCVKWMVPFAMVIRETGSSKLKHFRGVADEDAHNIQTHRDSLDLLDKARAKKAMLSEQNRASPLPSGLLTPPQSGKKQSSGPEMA
T1 sequence (Q00526 whole entry, looked up): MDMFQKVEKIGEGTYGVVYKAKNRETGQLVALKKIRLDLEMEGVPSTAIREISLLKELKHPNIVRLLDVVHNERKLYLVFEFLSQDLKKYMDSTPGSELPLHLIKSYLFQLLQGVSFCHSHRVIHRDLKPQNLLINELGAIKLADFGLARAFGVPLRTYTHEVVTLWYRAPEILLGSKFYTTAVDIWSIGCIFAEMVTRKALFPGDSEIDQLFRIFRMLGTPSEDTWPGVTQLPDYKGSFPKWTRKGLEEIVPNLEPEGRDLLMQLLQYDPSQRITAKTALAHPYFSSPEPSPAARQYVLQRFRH
Assay [11] deals with T1, CDK3/Cyclin E (Homo sapiens). The conditions noted are these: at 1 µM.
Assay [12] addresses Cyclin-dependent kinase 4 (Homo sapiens) (UniProt P11802). The conditions noted are these: at 0.1 µM.
The target is the same in assay [13]. The conditions noted are these: at 1 µM.
The target in assay [14] is Cyclin-dependent kinase 5 (Homo sapiens) (UniProt Q00535). The conditions noted are these: at 0.1 µM.
Sequence of Cyclin-dependent kinase 5 (Homo sapiens) (Q00535 whole entry, looked up): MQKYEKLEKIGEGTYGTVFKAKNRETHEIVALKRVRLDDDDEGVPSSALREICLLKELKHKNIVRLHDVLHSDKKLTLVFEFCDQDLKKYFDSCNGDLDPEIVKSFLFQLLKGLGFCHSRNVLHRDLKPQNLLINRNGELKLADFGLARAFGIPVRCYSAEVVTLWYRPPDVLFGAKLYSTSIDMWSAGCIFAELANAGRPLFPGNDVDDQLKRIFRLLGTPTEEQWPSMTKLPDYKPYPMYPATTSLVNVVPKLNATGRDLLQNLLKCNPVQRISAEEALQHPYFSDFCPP
For assay [15] the target is unchanged. The conditions noted are these: at 1 µM.
Assay [16] concerns the target Cyclin-dependent kinase 6 (Homo sapiens) (UniProt Q00534). The conditions noted are these: at 0.1 µM.
Assay [17] has the same target. The note with it: at 1 µM.
Assay [18] addresses Dual specificity protein kinase CLK2 (Homo sapiens) (UniProt P49760). The note with it: at 0.1 µM.
Assay [19] has the same target. The note with it: at 1 µM.
The target of assay [20] is Dual specificity protein kinase CLK3 (Homo sapiens) (UniProt P49761). The note with it: at 0.1 µM.
Sequence of Dual specificity protein kinase CLK3 (Homo sapiens) (P49761 whole entry, looked up): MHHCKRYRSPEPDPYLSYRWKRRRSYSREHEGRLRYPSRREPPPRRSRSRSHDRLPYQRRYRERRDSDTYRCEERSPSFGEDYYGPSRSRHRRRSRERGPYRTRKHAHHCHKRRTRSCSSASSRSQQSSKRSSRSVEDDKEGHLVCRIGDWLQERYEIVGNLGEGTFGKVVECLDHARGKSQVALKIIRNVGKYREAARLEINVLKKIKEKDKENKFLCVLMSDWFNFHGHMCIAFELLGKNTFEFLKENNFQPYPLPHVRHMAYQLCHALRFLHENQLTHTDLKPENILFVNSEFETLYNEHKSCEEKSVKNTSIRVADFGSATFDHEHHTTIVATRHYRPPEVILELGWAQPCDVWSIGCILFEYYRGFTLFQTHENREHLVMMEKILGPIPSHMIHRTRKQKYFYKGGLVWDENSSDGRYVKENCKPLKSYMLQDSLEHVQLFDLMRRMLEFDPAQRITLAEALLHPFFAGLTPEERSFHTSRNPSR

Sequence of Cyclin-dependent kinase 6 (Homo sapiens) (Q00534 whole entry): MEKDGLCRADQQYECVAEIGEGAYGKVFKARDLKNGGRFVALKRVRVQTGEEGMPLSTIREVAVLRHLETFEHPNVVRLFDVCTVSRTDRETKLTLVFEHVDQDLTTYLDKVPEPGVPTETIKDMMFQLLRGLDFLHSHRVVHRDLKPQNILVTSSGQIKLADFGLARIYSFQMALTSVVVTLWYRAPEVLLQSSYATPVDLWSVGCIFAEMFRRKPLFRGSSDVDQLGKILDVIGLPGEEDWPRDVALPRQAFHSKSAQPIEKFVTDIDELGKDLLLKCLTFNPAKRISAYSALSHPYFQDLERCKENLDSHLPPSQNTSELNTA
Sequence of Cyclin-dependent kinase 4 (Homo sapiens) (P11802 whole entry): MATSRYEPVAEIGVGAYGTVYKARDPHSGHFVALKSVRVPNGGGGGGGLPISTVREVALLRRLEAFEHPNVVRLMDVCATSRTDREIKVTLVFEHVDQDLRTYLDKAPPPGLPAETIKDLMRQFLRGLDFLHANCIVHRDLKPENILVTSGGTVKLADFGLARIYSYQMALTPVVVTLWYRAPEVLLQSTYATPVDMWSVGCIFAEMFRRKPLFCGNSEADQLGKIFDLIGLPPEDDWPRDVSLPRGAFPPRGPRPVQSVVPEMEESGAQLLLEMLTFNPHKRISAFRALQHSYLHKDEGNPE
Sequence of Casein kinase I isoform gamma-2 (Homo sapiens) (P78368 whole entry, looked up, canonical isoform): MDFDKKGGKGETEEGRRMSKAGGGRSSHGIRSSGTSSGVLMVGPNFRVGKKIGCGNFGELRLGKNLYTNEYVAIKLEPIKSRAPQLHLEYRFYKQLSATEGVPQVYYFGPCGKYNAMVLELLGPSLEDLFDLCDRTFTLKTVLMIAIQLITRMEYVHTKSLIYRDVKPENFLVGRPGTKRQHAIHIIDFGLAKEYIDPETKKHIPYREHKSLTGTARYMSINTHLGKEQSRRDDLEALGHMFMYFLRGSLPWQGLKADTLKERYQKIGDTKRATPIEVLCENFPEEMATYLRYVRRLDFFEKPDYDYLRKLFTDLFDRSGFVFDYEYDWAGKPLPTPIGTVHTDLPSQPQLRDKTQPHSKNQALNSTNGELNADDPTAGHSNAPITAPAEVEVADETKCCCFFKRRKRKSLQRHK
Sequence of Dual specificity protein kinase CLK2 (Homo sapiens) (P49760 whole entry, looked up): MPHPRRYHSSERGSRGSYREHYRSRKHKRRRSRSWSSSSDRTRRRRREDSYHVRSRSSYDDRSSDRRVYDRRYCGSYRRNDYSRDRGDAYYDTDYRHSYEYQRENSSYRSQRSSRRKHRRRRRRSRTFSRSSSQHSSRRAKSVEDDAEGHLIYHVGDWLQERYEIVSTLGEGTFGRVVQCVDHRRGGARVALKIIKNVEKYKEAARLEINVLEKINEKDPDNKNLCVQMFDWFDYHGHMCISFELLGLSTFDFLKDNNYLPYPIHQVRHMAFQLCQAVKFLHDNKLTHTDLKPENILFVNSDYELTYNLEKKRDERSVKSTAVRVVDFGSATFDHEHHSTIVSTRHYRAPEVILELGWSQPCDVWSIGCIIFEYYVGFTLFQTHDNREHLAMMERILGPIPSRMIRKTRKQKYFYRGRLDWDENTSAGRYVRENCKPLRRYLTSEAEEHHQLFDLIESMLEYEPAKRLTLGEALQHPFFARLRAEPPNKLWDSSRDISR
Sequence of Cyclin-dependent kinase 1 (Homo sapiens) (P06493 whole entry, looked up): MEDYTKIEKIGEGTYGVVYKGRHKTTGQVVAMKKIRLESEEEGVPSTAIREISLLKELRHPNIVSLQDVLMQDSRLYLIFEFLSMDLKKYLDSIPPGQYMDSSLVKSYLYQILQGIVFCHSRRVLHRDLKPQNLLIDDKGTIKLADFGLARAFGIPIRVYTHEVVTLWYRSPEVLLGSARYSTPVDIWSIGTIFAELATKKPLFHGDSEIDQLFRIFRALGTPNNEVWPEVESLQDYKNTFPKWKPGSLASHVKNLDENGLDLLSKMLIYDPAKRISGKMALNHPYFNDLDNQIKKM

With `COc1cc(N2CCN(C(C)C)CC2)ccc1Nc1nc(Nc2cccc3ncccc23)c2cc[nH]c2n1`, the inhibition – broadly, the relative decrease from the control value, in per cent – was -1.47% in assay [1]; -2.11% in assay [2]; 0.2% in [3]; 1.38% in assay [4]; 4.94% in [5]; 1.96% in assay [6]. In addition, the inhibition in assay [7] is 3.44%; in assay [8] it was 2.69%; in [9] it was 4.49%; in [10] it was 1.33%; in assay [11], -2.06%; in assay [12] it was -0.07%. Further, the inhibition in [13] is 1.11%; in assay [14] it was 1.69%; in assay [15] it was 4.66%; in assay [16], 1.04%; in assay [17], 8.48%; in assay [18] it was 4.18%. For the same compound, the results for the inhibition in [19] and in assay [20] were 20.7% and -0.15%, respectively.
As for `Nc1nccc(-c2c(-c3ccc(F)cc3)ncn2C2CCNCC2)n1`, the inhibition in assay [1] was 1.81% and 6.64%; in assay [2] it was -1.77% and 1.52%; in assay [3], 15.6% and 20.3%; in assay [4], 0.24% and 0.46%; in assay [5] it was 2.44% and 1.3%; in [6], 4.08% and 1.21%. Moreover, the inhibition in assay [7] is -7.29% and 6.19%; in assay [8], -1.76% and 0.82%; in assay [9], -0.76% and 1.53%; in [10] it was -0.31% and 0.39%; in assay [11], -1.14% and -1.16%; in assay [12], 0.24% and -0.14%. Moreover, the inhibition in [13] is 0.89% and 0.97%; in assay [14], 0.29% and 0.63%; in [15], 1.43% and 1.29%; in assay [16], -5.67% and 1.15%; in assay [17], -4.19% and 1.96%; in [18], 2.07% and 0.24%. The inhibition in [19] is 11.9% and 2.02%; in [20] it was -0.13% and 1.41%.
Turning to `CS(=O)(=O)CCNCc1ccoc1-c1ccc2ncnc(Nc3ccc(OCc4ccccc4)cc3)c2c1`, the inhibition is 0.93% in assay [1]; 1.14% in assay [2]; 0.44% in [3]; -0.72% in assay [4]; 1.35% in assay [5]; 1.48% in assay [6]. Further, the inhibition in assay [7] was 3.32%; in [8], 1.98%; in assay [9], 3.45%; in assay [10], -1.56%; in [11], -1.1%; in assay [12] it was 0.34%. Moreover, the inhibition was 2.91% in [13]; 0.75% in [14]; 1.14% in assay [15]; -0.43% in assay [16]; 5.44% in [17]; 0.36% in [18]. Moreover, the results for the inhibition in assay [19] and in assay [20] were -2.93% and -0.17%, respectively.
Take `CCOc1ccc2c(-c3ccnc(Nc4cc(OC)cc(C(F)(F)F)c4)n3)cnn2n1`: the inhibition in [1] was 2.72%; in assay [2], -2.09%; in assay [3], 2.37%; in assay [4], 2.86%; in assay [5], 12.1%; in assay [6], 2.24%. For the same compound, the inhibition in assay [7] was found to be 12.5%; in assay [8] it was 1.37%; in [9] it was 11.9%; in assay [10], 3.56%; in assay [11], 3.56%; in assay [12] it was 1.15%. The inhibition in assay [13] was found to be 6.68%; in assay [14], 2.44%; in assay [15], 9.18%; in assay [16], 2.68%; in [17] it was 7.59%; in [18], 81.2%. For the same compound, the inhibition was 96.3% in assay [19] and 3.69% in [20].
As to `CN1CCN(Cc2ccc(-c3cc4ncnc(Nc5ccc(OCc6cccc(F)c6)c(Cl)c5)c4s3)o2)CC1`, the inhibition is 4.06% and 5.69% in assay [1]; 2.07% and 2.73% in assay [2]; 3.72% and 4.9% in assay [3]; 1.26% and -0.15% in assay [4]; 3.35% in [5]; 2.79% and 0.8% in assay [6]. Moreover, the inhibition in assay [7] was 5.88% and 5.34%; in assay [8] it was 3.41% and 3.54%; in [9], 4.99% and 6.73%; in assay [10] it was -1.62% and 3.97%; in assay [11], -0.88% and -0.53%; in [12], 0.41% and 3.55%. The inhibition in [13] was 4.82% and 8.07%; in assay [14] it was 1.3% and 1.22%; in [15], 2.71% and 2.36%; in [16] it was -3.55% and 3.09%; in [17], -1.42% and 9.4%; in [18], -0.35% and 2.37%. The inhibition is -0.11% and 1.21% in [19]; -0.14% and 1.15% in [20].
With `Cc1ccc(-c2cc3c(NC(=O)C4CC4)ncnc3o2)cc1`, the inhibition in [1] was determined as 5.03%; in assay [2], 2.01%; in assay [3] it was 3.1%; in [4], 0.77%; in [5], 3.16%; in [6] it was 1.63%. The inhibition in [7] is 0.2%; in assay [8], 4.69%; in assay [9], 6.42%; in [10], 1.4%; in assay [11], -0.64%; in assay [12], 3.36%. The inhibition in assay [13] was 4.97%; in [14], 1.87%; in [15] it was 3.17%; in assay [16], 1.55%; in assay [17] it was 3.23%; in [18] it was -0.87%. For the same compound, the results for the inhibition in assay [19] and in assay [20] were 6.08% and 2.11%, respectively.
Take `NS(=O)(=O)c1cccc(N/C=C2\C(=O)Nc3ccccc32)c1`: the inhibition in assay [1] turned out to be 12.7%; in assay [2], 5.4%; in assay [3] it was 14%; in assay [4], 2.85%; in assay [5], 7.45%; in [6], 4.87%. Also, the inhibition was found to be 8.39% in [7]; 5.07% in assay [8]; 16% in [9]; 4.56% in [10]; 11.3% in assay [11]; 5.5% in assay [12]. The inhibition in assay [13] stood at 18.1%; in assay [14], 2.87%; in assay [15], 16.5%; in assay [16], 2.67%; in assay [17] it was 55.6%; in [18], 2.13%. Further, the inhibition in assay [19] was found to be 13.7%; in assay [20], 1.92%.
